In all, about 33,000 sequences were measured (“e-score”: median about -0.05, highest 2% from about 0.38 on). Many of the other results were omitted from the sample, so the highest values are more common in it than they were.
Each sequence was assayed against T1, SIX1-Q177R homeodomain (human, UniProt Q15475 108-198, Q177R) (assay: universal protein binding microarray; Universal all-10-mer PBM (8x60K, AMADID 030236), 300 nM GST-tagged protein, Alexa Fluor 488 anti-GST; buffer, salt, pH and temperature not stated (as in Berger); high values mean tight binding). Settings: protein: ivt; tags: N-terminal GST; dsDNA, one strand shown.
T1 sequence: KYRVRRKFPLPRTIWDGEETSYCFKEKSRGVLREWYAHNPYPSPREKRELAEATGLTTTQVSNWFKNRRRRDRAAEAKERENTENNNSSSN
In short: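 After in vitro transcription/translation, GST-tagged homeodomains were quantified against a recombinant GST standard curve by anti-GST western blot. They were then placed in duplicate at 300 nM final concentration on universal 'all 10-mer' protein binding microarrays of 8×60K format.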

Sequence | binding signal [E-score]
CGACACAA | 0.201 ± 0.104
AGGTGTTA | 0.463 ± 0.00921
AACACTCT | 0.35 ± 0.036
AGTGTTGA | 0.318 ± 0.0168
GAATTACA | 0.22 ± 0.0378
GTTCGGGA | 0.15 ± 0.0437
ACCAACAC | 0.41011 ± 0.000354
AAACACGT | 0.307 ± 0.0183
GTATCCCA | 0.252 ± 0.00467
ACACAGTG | 0.259 ± 0.0202
CACCTCTG | 0.2874 ± 0.00224
AGTGTGGC | 0.193 ± 0.0161
CAGGGGTC | 0.242 ± 0.0124
ACTCCGAT | 0.182 ± 0.0265
AGGGGTAC | 0.273 ± 0.0106
CGCGTACA | 0.2538 ± 0.00208
ATGGAGAC | 0.174 ± 0.0638
CACGACAG | 0.1738 ± 0.000629
ACCCTTCA | 0.166 ± 0.0264
ATTGAGTG | 0.18 ± 0.0318
CCCGCCGG | 0.245 ± 0.0587
ACACGTTC | 0.276 ± 0.0481

Sequence | binding signal [E-score]
ATACTCCG | 0.195 ± 0.0283
GAAGTGTC | 0.387 ± 0.0118
ACTCGGCA | 0.161 ± 0.0126
GCGTACGC | 0.235 ± 0.0141
CTGACGCC | 0.185 ± 0.012
ATACCCCA | 0.254 ± 0.016
CACGACTA | 0.22 ± 0.0605
AGTGTCCC | 0.379 ± 0.0227
CACCGGAG | 0.328 ± 0.00104
CACCACTG | 0.342 ± 0.00325
TGTCAGAA | 0.183 ± 0.0293
GACACCAA | 0.475 ± 0.00758
ACACCCAG | 0.4602 ± 0.00339
ACGGTGCG | 0.167 ± 0.0105
CACACCAA | 0.38 ± 0.0115
CCTCAACA | 0.204 ± 0.0178
AATCTACA | 0.22 ± 0.0213
ATTGTGTC | 0.219 ± 0.0744
CCGACACG | 0.418 ± 0.0317
CCCCAAAC | 0.197 ± 0.0113
TACCCCCA | 0.304 ± 0.00484
CACACGTA | 0.262 ± 0.0227

Sequence | binding signal [E-score]
GTTCTACA | 0.239 ± 0.00598
GGTATCCA | 0.3692 ± 0.00211
CGTTACAC | 0.424 ± 0.0188
AGCACCGA | 0.197 ± 0.00674
ACCCGTAA | 0.264 ± 0.0395
CACGGTAC | 0.186 ± 0.0635
AGGTGTAG | 0.473 ± 0.00747
GGTGACAC | 0.4718 ± 0.00406
AGAAAACA | 0.192 ± 0.0184
GGTCCGTA | 0.189 ± 0.0444
AACCCCAA | 0.205 ± 0.00313
AGAGTGTA | 0.424 ± 0.0108
CGGGGTAA | 0.235 ± 0.0071
ACACAATG | 0.164 ± 0.079
CACCCGCG | 0.301 ± 0.00786
CACCCTTC | 0.31 ± 0.0119
ATAAGCAC | 0.166 ± 0.0125
GGCGAGGA | 0.174 ± 0.0324
CACGGGGA | 0.199 ± 0.0103
ACGTGTAA | 0.413 ± 0.0225
GGGGTCGA | 0.298 ± 0.0393
TCGTGTCA | 0.4434 ± 0.00419

Sequence | binding signal [E-score]
GCACCGCA | 0.169 ± 0.0396
AGACTCGG | 0.16 ± 0.0294
GGGTAGGA | 0.213 ± 0.0147
CACCTACC | 0.2673 ± 0.000516
CAGACACC | 0.456 ± 0.0151
GGGTTAAA | 0.214 ± 0.0192
TAGCACCA | 0.2242 ± 0.00214
GTAGTGTA | 0.427 ± 0.00906
AAAGTGTC | 0.36 ± 0.0233
ACCTCCCA | 0.191 ± 0.00743
AGGCTACC | 0.187 ± 0.00757
ATACGGTG | 0.276 ± 0.0116
ACCCGAAC | 0.173 ± 0.0027
CCGCCCCA | 0.239 ± 0.0124
AGGATACA | 0.159 ± 0.0108
ACTGGTGC | 0.297 ± 0.00607
AACCCCAC | 0.222 ± 0.0452
CGTATGAC | 0.199 ± 0.0291
CCCGACGC | 0.151 ± 0.00346
GTCTCATA | 0.179 ± 0.0328
TCGGTACA | 0.219 ± 0.0249
CGGTGTGC | 0.381 ± 0.0324

From article PMC10668032, “Altered binding affinity of SIX1-Q177R correlates with enhanced WNT5A and WNT pathway effector expression in Wilms tumor”
